# Results taken from PubChem BioAssay (EPA / NIEHS).
# Inconclusive results are not listed. Calls of active or inactive are those of the source. How the source made its calls, unless noted: active means hit-call score of the fitted dose curve at least 0.9, where 1 is the maximum; inactive means score below 0.9.
# System: not listed separately
# Test: CCTE_Deisenroth_5AR_NBTE_acceptor: CCTE's 5alpha-reductase NanoBRET Target Engagement Assay - Autofluorescence Screen, Deisenroth Lab (AID 2284321);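 further: compound fluorescence in the acceptor channel under 460 nm excitation flags autofluorescence artifacts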
# Details: actives raise or lower the signal
# How it was run: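 Acceptor-channel fluorescence flags artifacts, with excitation fixed at 460 nm. Nominal 100 uM chemical samples were read in triplicate runs, and signal changes were fitted in both directions relative to DMSO.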
Structure (SMILES),outcome,AC50
CC(C)(c1ccccc1)c1ccc(O)cc1,inactive,
CCCCCCCCCC[N+](C)(C)CCCCCCCCCC,,4.7 µM (active)
Clc1ccc(C(c2ccccc2Cl)C(Cl)(Cl)Cl)cc1 (stereo not given),inactive,
Cc1cc(-c2ccc(N)c(C)c2)ccc1N,inactive,
CCC(C)c1cc([N+](=O)[O-])cc([N+](=O)[O-])c1O (stereo not given),,9.91 µM (active)
ClC(Cl)=C(c1ccc(Cl)cc1)c1ccc(Cl)cc1,inactive,

# System: SRD5A2 (gene 6716)
# Test: CCTE_Deisenroth_5AR_NBTE_ratio: CCTE's 5alpha-reductase NanoBRET Target Engagement Assay - Ratio, Deisenroth Lab (AID 2284322)
# Details: actives raise or lower the signal
# How it was run: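 HEK293T cells transiently expressing an SRD5A2-NanoLuc fusion (20 h post-transfection) were exposed to test chemical (10 nM - 29.9 uM, 8 points) for 3 h, then testosterone tracer for a further 2 h. Acceptor/donor BRET ratio was fitted bidirectionally against DMSO baseline.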
Structure (SMILES),outcome,AC50
CC(C)(c1ccccc1)c1ccc(O)cc1,inactive,
CCCCCCCCCC[N+](C)(C)CCCCCCCCCC,,10.3 µM (active)
Clc1ccc(C(c2ccccc2Cl)C(Cl)(Cl)Cl)cc1 (stereo not given),,50 µM (active)
Cc1cc(-c2ccc(N)c(C)c2)ccc1N,,50 µM (active)
CCC(C)c1cc([N+](=O)[O-])cc([N+](=O)[O-])c1O (stereo not given),,53.3 µM (active)
ClC(Cl)=C(c1ccc(Cl)cc1)c1ccc(Cl)cc1,inactive,

# System: not listed separately
# Test: TAMU_PeakParms_SingleDonor1434_Asystole: Texas A&M University (TAMU) 1.5-hr Human Induced Pluripotent Stem Cell (iPSC)-derived Cardiomyocytes Calcium (Ca+2) Flux Assay for Cardiotoxicity: Asystole (quiescence of beating) (AID 2284328; active means hit-call score of the fitted dose curve at least 0.9, where 1 is the maximum)
# Details: not given
# How it was run: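 Donor 1434 iPSC-cardiomyocytes exposed 90 min at 37C, 5% CO2, to 0.2, 1, 10 and 100 uM in 0.5% DMSO. Ca2+ dye fluorescence gave average peak frequency; POD is EC95, a 95% beat-rate drop versus controls.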
row,Structure (SMILES),outcome
1,C=CC(N)=O,inactive
2,c1cc2ccc3cccc4ccc(c1)c2c34,inactive
3,ClC1=C(Cl)[C@]2(Cl)[C@@H]3[C@@H]4C[C@@H]([C@H]5O[C@@H]45)[C@@H]3[C@@]1(Cl)C2(Cl)Cl,inactive

# System: not listed separately
# Test: IUF_NPC1_cytotoxicity_72hr: Cytotoxicity Assessment at 72 hours in the Leibniz Research Institute for Environmental Medicine (IUF) Neural Progenitor Cell Proliferation Assay (NPC1) (AID 2284332; active means hit-call score of the fitted dose curve at least 0.9, where 1 is the maximum;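 further: rising LDH signal means more cytotoxicity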)
# Details: not given
# How it was run: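 Cytotoxicity by LDH membrane-integrity assay on medium supernatants, fluorescence via resazurin reduction, after 3-day single exposure of primary hNPC spheres at 37C, pH 7.2-7.6 with growth factors. Fitted upward against baseline.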
row,Structure (SMILES),outcome
1,CO/C=C(/C(=O)OC)c1ccccc1COc1cccc(C(F)(F)F)n1,inactive
2,O=S(=O)(O)C(F)(F)C(F)(F)C(F)(F)C(F)(F)C(F)(F)C(F)(F)F,inactive
3,O=S(=O)(O)C(F)(F)C(F)(F)C(F)(F)C(F)(F)F,inactive
4,C=CC(N)=O,inactive
5,CCOP(=S)(OCC)SCSC(C)(C)C,inactive
